Sampled rows, rich in hits. Any-hit rate of the full collection: about 2.3%.
CHO-K1 Ca antag – nonselective inhibitor or artifact in parental CHO-K1 cells; inhibition, % at 3 µM; ATP-induced calcium, Fluo-8 fluorescence; hit rate 0.6% among 360,000;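 active means inhibition above a per-plate cutoff, the plate's mean sample inhibition plus 3 SD, cut at about 24% in these data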
CHO-K1 Ca ag – counter-screen for M1 agonists: effect in parental CHO-K1 cells | Fluo-8 calcium fluorescence; scaled to maximal ATP response, vehicle zero | activation, % at 3 µM | hit rate 0.48% among 360,000 | AID 602248; in the data active means activation above about 15%;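 further: untransfected CHO-K1 host cells lacking M1 receptor as counterscreen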
M1 antag – human CHRM1 antagonism | hit rate 1.3% among 360,000 | AID 588852 | inhibition, % at 3 µM | CHO-K1 hM1, Fluo-8 calcium fluorescence, ACh EC80 antagonist;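 active means percent inhibition above its own plate's cutoff, namely the mean of that plate's compound wells plus 3 SD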;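 further: peak over basal fluorescence ratio during 140 s after agonist addition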
Target sequence (P11229 whole entry, looked up): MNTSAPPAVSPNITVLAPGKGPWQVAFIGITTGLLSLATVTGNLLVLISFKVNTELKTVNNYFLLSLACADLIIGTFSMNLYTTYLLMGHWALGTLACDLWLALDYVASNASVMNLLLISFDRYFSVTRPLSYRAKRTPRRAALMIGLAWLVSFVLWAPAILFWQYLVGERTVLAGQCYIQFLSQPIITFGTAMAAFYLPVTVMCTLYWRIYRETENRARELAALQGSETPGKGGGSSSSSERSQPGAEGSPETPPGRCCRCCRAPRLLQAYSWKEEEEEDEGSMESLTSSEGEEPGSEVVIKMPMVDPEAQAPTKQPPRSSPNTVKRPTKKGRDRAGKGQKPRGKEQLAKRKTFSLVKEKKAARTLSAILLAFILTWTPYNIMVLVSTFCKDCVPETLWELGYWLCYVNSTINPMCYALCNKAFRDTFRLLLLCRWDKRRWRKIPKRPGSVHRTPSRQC
CHRM1 agonist – activates human CHRM1 receptor; P11229; CHO-K1 hM1, Fluo-8 calcium fluorescence, agonist mode; 0% DMSO, 100% acetylcholine EC100; activation, % at 3 µM; hit rate 0.33% among 360,000; AID 588814;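 active means activation above the run's mean compound activation plus 3 SD, cut at about 16% in these data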;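 further: peak over basal fluorescence ratio within a 140 s kinetic read after compound addition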
CHO-K1 Ca PAM – M1 PAM counterscreen hit in parental CHO-K1 cells; ATP EC20, Fluo-8 calcium fluorescence; 0% at ATP EC20, 100% at ATP max; activation, % at 3 µM; hit rate 0.02% among 360,000; AID 602247;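 active means activation above the run cutoff, the mean activation of all test compounds plus 3 SD, cut at about 40% in these data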;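 further: peak over basal fluorescence ratio in a 140 s read after ATP addition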
CHRM1 PAM – potentiates human M1 receptor response to acetylcholine; P11229; CHO-K1 hM1, Fluo-8 calcium fluorescence, ACh EC20; 0% = ACh EC20, 100% = maximal ACh; hit rate 0.088% among 360,000; activation, % at 3 µM; in the data active means activation above about 19%, passing the limit was not always enough
Each line names hits and unclear results; the compound was inactive in the other large screens; ! = repeats disagree.

COC(=O)c1nn(-c2ccc(OC)cc2)c(=O)cc1NN	M1 antag 59
Cc1cc(OC(C)C(=O)NCCc2c[nH]c3ccccc23)c2c(C)cc(=O)oc2c1 (stereo not drawn)	none
COc1cc(/C=C2\SC(=Nc3ccc(Cl)c(C(=O)O)c3)NC2=O)c(Br)c(Br)c1O	CHO-K1 Ca antag 27, CHO-K1 Ca ag 42, CHRM1 agonist 51
O=C1CN(C(=O)COC(=O)c2oc3ccccc3c2COc2ccccc2)c2ccccc2N1	none
COc1ccc(-c2cn(-c3ccccc3)c3[n+]2CCS3)cc1	M1 antag 40
Cc1cc(C)cc(C(=O)Nn2cnnc2)c1	none
CNCCCC1Sc2ccccc2Oc2ccccc21 (stereo not drawn)	M1 antag 33.1
CN1OC[C@@H]2CN(S(=O)(=O)c3cc(Cl)cc(Cl)c3)[C@H](c3ccc(-c4ccc(C#N)cc4)cc3)C[C@@H]21	none
c1cc[n+](CCC[n+]2ccccc2)cc1	none
N#Cc1cc([N+](=O)[O-])ccc1NC(=O)COC(=O)CN1C(=O)C2CCCCC2C1=O (stereo not drawn)	none
O=C(Nc1ccccc1Cl)Nc1ccccc1Cl	none
N#C/C(=C\Nc1ccc2cn[nH]c2c1)c1nc(-c2ccccc2)cs1	none
CSc1ncnc2c1ncn2CCCN1CCN(C(=O)C2CC2)CC1	none
CCOC(=O)C1CCCN(CCC(=O)Nc2ccc(C)c(C)c2)C1 (stereo not drawn)	none
C=CCn1c2ccccc2c2nnc(SCN3C(=O)c4ccccc4C3=O)nc21	M1 antag 46
COc1ccc(NC(=S)N2CCNC(=O)C2CC(=O)Nc2cccc(Cl)c2C)cc1 (stereo not drawn)	none
CCCC(=O)OCC(=O)Nc1ccc([N+](=O)[O-])cc1C#N	CHO-K1 Ca antag 26
CCCCC(CC)CN=C(N)NC(N)=NCCCCCCN=C(N)NC(N)=NCC(CC)CCCC (stereo not drawn)	M1 antag 88.3, CHRM1 agonist 58.0
O=C(Nc1ccccc1N1CCOCC1)c1ccc(Cl)c(S(=O)(=O)NCc2ccco2)c1	CHO-K1 Ca ag 17
CC(=O)n1cc([C@H]2C=C(C(N)=O)O[C@@H](OCc3ccc(CO)cc3)C2)c2ccccc21	CHO-K1 Ca ag 19.8, CHRM1 agonist 22.8
Nc1ccc(-n2nncc2-c2ccc(Cl)cc2)cc1	CHO-K1 Ca ag 17
CC1CCCCC12NC(=O)N(CC(=O)NCc1cccs1)C2=O (stereo not drawn)	CHO-K1 Ca antag 25.1
COc1ccc2nccc(/C=C/c3ccnc4ccc(OC)cc34)c2c1	none
CN1CCC(OC(=O)c2ccc(Cl)cc2Cl)CC1	none
CC1(C(=O)Nc2ccc3c(c2)OCO3)CCN1C(=O)Cc1ccc(-c2ccccc2)cc1 (stereo not drawn)	M1 antag 37.9
COc1ccc(NC(=O)/C(=C\c2ccc(OC)c(OC)c2)NC(=O)c2ccco2)cc1	none
CC1=C/C(=C\C=C(C#N)C#N)N(C)c2ccccc21	CHO-K1 Ca ag 27, CHRM1 agonist 22
Cc1ccc(C(=O)NCC(c2ccc(F)cc2)N2CCOCC2)cc1 (stereo not drawn)	none
CCCN(CC(=O)Nc1ccccc1OC)C(=O)c1ccc(=O)[nH]c1	none
COc1ccccc1C(=O)O/N=C1/CCCc2c1ccc(OC)c2[N+](=O)[O-]	none
CCCCNC(=S)N/N=C1\C(=O)c2cccc3cccc1c23	CHO-K1 Ca antag 25
C=Cc1ccc(C(=O)N2CCCC(Nc3ccc4c(c3)OCCO4)C2)cc1 (stereo not drawn)	none
CC(C)(C)Cc1c(-c2ccc(Br)cc2)nc2ccc(Cl)cn12	M1 antag 26
Cc1cccc(C(=O)NC(=S)NNC(=O)Cc2ccccc2)c1	none
CCN(CC)C(CNC(=O)CSc1nnnn1-c1c(C)cccc1C)c1ccco1 (stereo not drawn)	M1 antag 37
COC(=O)c1cc2sc(Cl)cc2n1Cc1nc(-c2ccccc2)oc1C	none
O=C(O)C1CCN(S(=O)(=O)c2ccc3[nH]ccc3c2)CC1	CHO-K1 Ca antag 26.4
CC(C)C(NC(=O)c1ccc(Cl)c([N+](=O)[O-])c1)C(=O)NCc1ccccn1 (stereo not drawn)	none
CN(C)CC/C=C1\c2ccc(F)cc2Sc2cc(F)c(Cl)cc21	M1 antag 100
CC1(C(=O)Nc2ccc3[nH]ncc3c2)CCN1C(=O)Cc1ccc(-c2ccccc2)cc1 (stereo not drawn)	M1 antag 28.0
CCOC(=O)C1CCCN(C(=S)Nc2ccc(OC)cc2)C1 (stereo not drawn)	M1 antag 58, CHRM1 agonist 57
Cc1noc(C)c1COc1ccc(C(=O)OC(C)C(=O)Nc2ccc(S(=O)(=O)N3CCOCC3)cc2)cc1 (stereo not drawn)	CHO-K1 Ca ag 17
N#Cc1c(C(F)(F)F)cc(-c2ccccc2)n(N)c1=O	CHO-K1 Ca antag 31
O=C(Nc1ccccc1C(=O)Nc1nnc(C(F)(F)F)s1)c1ccccc1Cl	CHO-K1 Ca antag 27, CHO-K1 Ca ag 28, M1 antag 34
CCOC(=O)c1ccc(NC(=S)NCCc2ccc(F)cc2)cc1	CHO-K1 Ca antag 28, CHO-K1 Ca ag 23
O=C(c1ccc(S(=O)(=O)N2CCOCC2)cc1)N(c1cccc(Cl)c1)C1C=CS(=O)(=O)C1 (stereo not drawn)	none
O=C(NCCCN1CCOCC1)c1ccc2c(c1)N(Cc1cccc(Cl)c1)C(=O)c1ccccc1S2=O (stereo not drawn)	none
CC(=O)Cc1c(C(=O)O)c(C)nn1-c1ccccc1	CHO-K1 Ca antag 26
COc1coc(C(O)C[N+](=O)[O-])cc1=O (stereo not drawn)	none
CN(Cc1cccs1)c1nc(-c2cccnc2)nc2ccccc12	M1 antag 35
COc1ccc(-c2c(-c3ccsc3)oc3c2C(O)CCC3)cn1 (stereo not drawn)	none (no result: M1 antag, CHRM1 agonist, CHRM1 PAM)
CC[N+](C)(CC)CCC/C(=N/O)C(O)(c1ccccc1)c1ccccc1	M1 antag 63.6
CCc1nc2c(OCC(=O)c3ccc(F)cc3)cccn2c1N(C)C(=O)c1cccs1	CHO-K1 Ca antag 26.5
Cc1ccc(OCCCCN2CCCCC2)c(C)c1	none
O=C1C2C3C=CC(C4CC34)C2C(=O)N1c1cccc2ccccc12 (stereo not drawn)	CHO-K1 Ca ag 18
CN(CCCCCCCCC(=O)/C=N/O)Cc1ccccc1	M1 antag 69
COc1ccccc1C(=O)Nc1nc2ccccc2s1	M1 antag 30.8
CCCNC(=O)CN1C(=O)COc2ccc(S(=O)(=O)N3CC(C)CC(C)C3)cc21 (stereo not drawn)	none
COc1ccc(N2CCN(c3nc(NCCO)nc(N4CCOCC4)n3)CC2)cc1	CHO-K1 Ca antag 27
COc1cccc(/C=N/Nc2ncnc3scc(-c4ccccc4)c23)c1O	M1 antag 34

Screening results as filed in PubChem BioAssay.
